# Screening data (PubChem)
# Sampled rows, rich in hits. Any-hit rate of the full collection: about 2.9%.
# Shn3 3UTR inh – Schnurri-3 reporter inhibition in Clone20 osteoblasts; Clone20 osteoblast Shn3 3'UTR firefly luciferase, 24 h; inhibition, % at 12.5 µM; 360,000 tested, 0.52% active; AID 588674;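 active = mean inhibition of at least 75% with every replicate also reaching 75%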
# Peg3 prom inh-1 – Peg3 promoter activity inhibition | HeLa PEG-Prom luciferase reporter, luminescence, overnight | inhibition, % at 20 µM | 360,000 tested, 1.7% active | AID 588405;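 active = inhibition of at least 50% at 20 µM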
# CF NFkB block – inhibitors of cystic fibrosis induced NF-kB. KKLEB NF-kB-GFP reporter, PAF-induced, GFP fluorescence overnight. AID 588850. inhibition, % at 5 µM. 360,000 tested, 0.86% active;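 active = at least 50% inhibition at 5 µM, scaled per plate between neutral and stimulator controls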;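 also: PAF is a Pseudomonas aeruginosa culture filtrate used as stimulus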
# LMP1 NFkB inh – reduces LMP1-driven NF-kappaB luciferase signal; 350,000 tested, 0.69% active; AID 504558; inhibition, % at 12.5 µM; LMP1-induced NF-kappaB luciferase reporter cells, luminescence; in the data active = inhibition above about 41%
# TRPM1 prom inh – MITF TRPM1 promoter inhibition in SK-MEL-5 cells. SK-MEL-5 TRPM1 promoter luciferase, 24 h. inhibition, % at 12.5 µM. 330,000 tested, 0.83% active. AID 488899;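 active = mean inhibition across replicates of 60% or more, whatever share of single replicates reaches that level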
# KKLEB tox – reduces viability of KKLEB cystic fibrosis airway cells | KKLEB CF airway cells viability, ATPlite luminescence, overnight; stronger effect = lower value; cells stimulated with P. aeruginosa culture filtrate | activity change (cytotoxicity), % at 5 µM | 360,000 tested, 0.36% active;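 active = corrected activity change at or below -50% at 5 µM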
# Peg3 prom inh-2 – Peg3 promoter inhibition confirmation. shares compounds with Peg3 prom inh-1. HeLa PEG-Prom luciferase reporter, luminescence, overnight. inhibition, % at 20 µM. 1,300 tested, 84% active. AID 602417;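 active = at 20 µM dose, 40% or more inhibition averaged across four replicates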
# CF NFkB inh conf – confirmation of cystic fibrosis induced NF-kB inhibitors. KKLEB CF airway cells, PAF-induced NF-kB-GFP fluorescence, overnight. inhibition, % at 5 µM. shares compounds with CF NFkB block. 1,300 tested, 64% active; in the data active = inhibition above about 40%;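 also: stimulus PAF is a Pseudomonas aeruginosa filtrate and not platelet activating factor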
# Numbers stand for hits; – = inactive; · = not tested or not shown.
SMILES,Shn3 3UTR inh,Peg3 prom inh-1,CF NFkB block,LMP1 NFkB inh,TRPM1 prom inh,KKLEB tox,Peg3 prom inh-2,others
O=P1(c2ccccc2)CC=CC1,–,–,–,·,·,–,·,
CCN(CC)C(=O)c1ccc(NC(=O)Nc2ccccc2F)cc1,–,56,–,51,–,–,45,
CCC(c1nnnn1-c1ccc2c(c1)OCCO2)N1CCC(n2c(=O)[nH]c3ccccc32)CC1 (stereo unspecified),–,79,79,·,·,-76,80,
CC1=CC(O)C(O)C2(C)C1CC1OC(=O)CC3C(C)C(O)C(=O)C2C13CO (stereo unspecified),–,91,–,–,–,–,–,
CCCCN1C(=O)/C(=C/C=C/c2ccco2)C(=O)NC1=S,–,–,–,–,–,–,·,
COc1ccc(-c2ccc3c(c2)CN(c2cccc(Cl)c2)Cc2cnnn2-3)cc1,–,–,–,·,·,–,·,
CS(=O)(=O)c1ccc(C2=C(CNC(=O)c3nccs3)[C@H]3CC[C@@H](C2)N3Cc2ccco2)cc1,–,–,–,–,·,–,·,
O=C1NC(=S)N(c2ccccc2F)C(=O)/C1=C\c1cccs1,–,102,–,–,–,–,83,
Cn1cccc1/C=C1/C(=O)NC(=S)N(Cc2ccc(F)cc2)C1=O,–,106,–,–,–,–,63,
CCOC(=O)[C@@H]1[C@H]2COc3ccc(Br)cc3[C@H]2N2C(=O)N(c3cccc(C)c3)C(=O)[C@]12C,–,–,–,–,–,–,·,
O=C(CSC1c2ccccc2-c2ccccc21)N/N=C/c1ccccc1O,–,55,–,–,–,–,64,
O=C1NC(=O)N(Cc2ccc(F)cc2)C(=O)/C1=C\C=C\c1ccco1,–,62,78,–,93,–,66,
COc1ccc(C(c2nnnn2-c2c(C)cccc2C)N2CCC(n3c(=O)[nH]c4ccccc43)CC2)cc1 (stereo unspecified),–,59,60,·,·,–,48,CF NFkB inh conf=–
C=CC12CN(C)C3C4COC(CC41)C1(C(=O)Nc4ccccc41)C32 (stereo unspecified),–,–,–,·,·,–,·,
Cc1cccc(C)c1-n1nnnc1C(c1ccccc1OC(F)(F)F)N1CCC(n2c(=O)[nH]c3ccccc32)CC1 (stereo unspecified),–,52,73,·,·,–,68,CF NFkB inh conf=–
O=C1NC2C(=CC(O)C(O)C2O)c2cc3c(c(O)c21)OCO3 (stereo unspecified),96,100,89,95,88,-64,98,
Cc1ccc(N2C(=O)NC(=O)/C(=C/C=C/c3ccco3)C2=O)cc1,–,86,81,–,73,–,–,
C=CCN1Cc2ccccc2-n2nncc2C1,–,–,–,·,·,–,·,
COC12CCC3(CC1C(C)(O)C(C)(C)C)[C@H]1Cc4ccc(O)c5c4[C@@]3(CCN1CC1CC1)C2O5 (stereo partly specified),–,–,–,–,–,–,·,
CCOC(=O)CNC(=O)N1Cc2ccccc2-n2nncc2C1,–,–,–,–,·,–,·,
CC(=O)c1cn(Cc2ccc(C#N)cc2)c2ccccc12,–,–,–,–,–,–,·,
COc1cc2c(cc1O)C[C@H]1c3c(cc(O)c(OC)c3-2)CCN1C,–,–,–,–,–,–,·,
CC1=CC(O)C(O)C2(C)C1CC1OC(=O)C(O)C3C(C)C(O)C4(O)OCC13C42 (stereo unspecified),–,68,–,–,–,–,45,
O=C1NC(=S)NC(=O)C1=Cc1cccc2cc3ccccc3cc12,99,107,95,–,98,–,100,
O=S(=O)(c1ccccc1)N1Cc2ccccc2-n2nncc2C1,–,–,–,–,·,–,·,
O=Cc1cn(Cc2ccc(F)cc2)c2ccccc12,–,78,–,–,–,–,69,
O=Cc1cn(Cc2ccc([N+](=O)[O-])cc2)c2ccccc12,–,91,–,–,–,–,80,
